This is an account of results in PubChem BioAssay AID1626 (SRMLSC, 2009).

Molecules are shown by their SMILES. The whole screen tested about 220,000 compounds, of which about 2,000 (0.91%) were called active. Roughly 2% stayed inconclusive and do not appear here. A selection follows. Measured potencies and affinities stand elsewhere. Unmarked numbers belong to inactive results. No stated cut-off is given here; in the data, inconclusive means inhibition above about 80% without an active follow-up result; inactive means below that; test concentration not stated here.

This assay in a line: M. tuberculosis H37Rv growth inhibitors, H37Rv strain (AID 1626).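 Further: bacteria incubated seven days before Alamar blue readout; 0% = bacteria only wells and 100% = bacteria with antibiotic wells.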 To be noted: active compounds read high, concentration not given here.
In general, inhibition refers to the relative decrease from the control value, in per cent. With `COc1ccc(N(C(=O)c2ccco2)C(C(=O)NC2CCCC2)c2ccc(N(C)C)cc2)cc1` (stereo not given), the inhibition was -10.8%.

As for `COc1ccc(NC(=O)N/C=C/c2ccccc2)cc1`, the inhibition is -0.86%. The value for `COc1cc(C(C[N+](=O)[O-])c2c(N)n(C)c(=O)n(C)c2=O)ccc1O` (stereo not given) was 1.8%; that for `COc1ccccc1C(C[N+](=O)[O-])c1c(N)n(C)c(=O)n(C)c1=O` (stereo not given) was 40.8%; that for `CCCOc1cccc(C2C(C(=O)c3ccco3)=C(O)C(=O)N2CCN(CC)CC)c1` (stereo not given) was -7.15%. Turning to `CC(C(=O)N1CCCC1)N1CCN(c2ccccc2O)CC1` (stereo not given), the inhibition was -5.08%. Take `C/C(O)=C(\N=Nc1cc(C)ccc1O)C(N)=O`: the inhibition was 0.25%. The figure for `Cc1ccc(Cn2ccc(NC(=O)c3cc(C4CC4)on3)n2)cc1` is -5.45%. As for `COc1ccc(Cn2c(C(C)C)nc3sc4ccccc4c(=O)c3c2=O)cc1`, the inhibition is 17.7%.

For the compound `CCc1nc2sc3ccccc3c(=O)c2c(=O)n1CCOC`, the inhibition was -3.87%.

As for `O=C(COc1ccccc1Br)Nc1ccccc1C(F)(F)F`, the inhibition is 1.69%. The figure for `O=c1c2[nH]c3ccccc3c2ncn1CCC1=CCCCC1` is -3.83%; for `COc1ccc2[nH]c3c(NCCC4=CCCCC4)ncnc3c2c1` it is 50.8%. The figure for `CCNC(=S)NNC(=S)NCc1ccccc1` is -6.54%; for `CCCNc1ccc(C(=O)OCC)cc1[N+](=O)[O-]` it is -2.78%. Take `CCOC(=O)c1ccc(NC(C)=O)c([N+](=O)[O-])c1`: the inhibition is -0.43%.

As to `COc1cc(S(N)(=O)=O)c(OC)cc1N`, the inhibition is -5.42%. The figure for `COC(=O)CCn1nc(-c2ccc(Cl)cc2)c2ccccc2c1=O` is 0.44%.

For the compound `CCCNC(=O)C1CCN(S(=O)(=O)c2cccc3nonc23)CC1`, the inhibition was 3.34%.

Regarding `O=C(NCc1cccs1)C(=O)NCC(c1ccco1)N1CCN(c2ccccc2F)CC1` (stereo not given), the inhibition is 4.89%. The figure for `C[C@@H](C(=O)Nc1nc(-c2ccccn2)cs1)N1C(=O)C2CCCCC2C1=O` (stereo not given in full) is 1.46%; for `Cc1csc(NC(=O)C2CCCC2)n1` it is -11.7%. Take `CC1CC1C(=O)Nc1nc(-c2ccccc2)cs1` (stereo not given): the inhibition was -12.6%.

On to `Cc1ccnc2nc(C(=O)Nc3nc(-c4ccccn4)cs3)nn12`, for which the inhibition is -1.5%. The figure for `O=C(/C=C/c1ccco1)Nc1nc(-c2ccccc2)cs1` is 9.68%. For `CC1CC1C(=O)Nc1nc(-c2ccc(Cl)s2)cs1` (stereo not given), the inhibition is 9.3%.

Turning to `O=C(/C=C\c1ccco1)Nc1nc(-c2ccccc2)cs1`, the inhibition is 9.29%. The figure for `CC(=O)Nc1ccc(C(=O)Nc2nc(-c3ccccn3)cs2)cc1` is 0.25%; for `O=C(NCc1ccc(F)cc1)C1CCCN(S(=O)(=O)c2cccc3nsnc23)C1` (stereo not given) it is -3.19%; for `NC1=NC(=O)C(Cc2cc(Cl)ccc2Cl)S1` (stereo not given) it is -5.29%.

As for `CCOC(=O)C1(C)NC(c2ccc(OC)c(OC)c2)C2C(=O)N(CC)C(=O)C21` (stereo not given), the inhibition was -0.15%.

As for `O=C(O)c1ccc(S(=O)(=O)c2ccc(Sc3ccc(C(=O)O)c(C(=O)O)c3)cc2)cc1`, the inhibition is -20.9%. Take `CCOC(=O)COc1ccc(S(=O)(=O)NCc2ccco2)cc1`: the inhibition was 10.1%. Consider `Cc1cc(C(=O)N2CCOCC2)c(C)o1`, for which the inhibition was -4.61%.

Turning to `COCCOc1ccc(C(F)(F)F)cc1NC(=O)c1ccc(C)cc1`, the inhibition was 2.93%.

Turning to `CCN1C(=O)CC(c2ccco2)Sc2ccccc21` (stereo not given), the inhibition was 4.45%. The figure for `O=P(O)(O)C12CC3CC(CC(C3)C1)C2` is 1.57%. As for `O=C(/C=C/c1cccc([N+](=O)[O-])c1)NCCSCc1ccc(Cl)cc1`, the inhibition is 11.2%. The figure for `CC(C)(C)c1cc(C(=O)NCC(=O)OCC(=O)c2cccc([N+](=O)[O-])c2)cc(C(C)(C)C)c1` is -4.29%; for `Cc1cccc([N+](=O)[O-])c1NC(=O)CN(Cc1ccccc1)Cc1ccccc1` it is -0.69%. With `CN(CCc1ccccn1)c1ncnc2[nH]ncc12`, the inhibition was 2.15%. The figure for `O=C(NCc1ccccn1)c1ccc(Br)s1` is -0.44%; for `O=C(Nc1nccs1)c1cc(Cl)ccc1[N+](=O)[O-]` it is 3.23%; for `Cc1csc(NC(=O)c2ccc(Cl)cc2[N+](=O)[O-])n1` it is -4.05%.

Consider `COc1ccc(-c2csc(NC(=O)C3CC(=O)N(c4ccc5c(c4)OCCO5)C3)n2)cc1` (stereo not given), for which the inhibition is 28%.

Turning to `O=C(Nc1nc(-c2cc(Cl)sc2Cl)cs1)c1ccc(Br)s1`, the inhibition is 1.52%.

Regarding `COc1cccc2sc(NN)nc12`, the inhibition is 7.32%. Regarding `COc1cccc2sc(Nc3nc(-c4ccncc4)cs3)nc12`, the inhibition is 1.36%. As for `CC(=O)Nc1ccc(-c2csc(NC(=O)C3CC(=O)N(c4ccc5c(c4)OCCO5)C3)n2)cc1` (stereo not given), the inhibition is -1.99%. The value for `Cc1ccc(C(=O)Nc2nc(-c3cc(Cl)sc3Cl)cs2)cc1` was 3.4%.

With `COc1ccccc1C(=O)Nc1c(C)cc(Br)cc1C`, the inhibition is 21.1%. The value for `CCCN1C(=O)C(O)(CC(=O)c2cccc(OC)c2)c2ccccc21` (stereo not given) was -1.3%.

For the compound `O=C(O)c1ccc(N2C(=O)CC(SC(=NCc3ccc4c(c3)OCO4)Nc3ccccc3)C2=O)cc1` (stereo not given), the inhibition was 1.43%.

Regarding `CCc1ccc(NC(=O)c2cnn(-c3ccccc3)c2C)cc1`, the inhibition was 1.29%. The figure for `COc1ccc(-n2c(Cc3cccs3)nnc2SCC(=O)Nc2ccc3c(c2)OCCO3)cc1` is -1.02%; for `COc1ccc(-c2cc(C(=O)NC3CCCC3)no2)cc1OC` it is 9.4%. The figure for `O=[N+]([O-])c1cccc(-c2nnc(CNC3CC3)o2)c1` is 1.99%; for `CC(C)c1ccc(OCC(=O)N2CCCCCC2)c(Br)c1` it is 4.07%. For `Cc1ccc(NC(=O)C2CC(=O)Nc3nncn32)cc1` (stereo not given), the inhibition was -5.26%.

Regarding `Cc1c(Cl)cccc1S(=O)(=O)Nc1ccnn1C`, the inhibition is -14.5%.

As for `O=C(CCS(=O)(=O)c1ccccc1)Nc1nc(-c2ccccn2)cs1`, the inhibition was 73.5%. Regarding `O=C(Nc1nccs1)C12CC3CC(C1)CC(C(=O)Nc1nccs1)(C3)C2`, the inhibition was 1.25%. The figure for `O=C(CN1C(=O)CCC1=O)Nc1nc(-c2ccccn2)cs1` is 2.51%; for `O=C(Nc1nc(-c2nc3ccccc3s2)cs1)C1CC1` it is 7.59%; for `O=C(CCSc1ccccc1)Nc1nccs1` it is 3.44%. The value for `c1ccc(-c2csc(Nc3cccnc3)n2)nc1` was 10.1%. The figure for `c1ccc(Nc2nc(-c3ccncc3)cs2)cc1` is 5.87%; for `O=C(Nc1ccccn1)C12CC3CC(C1)CC(C(=O)Nc1ccccn1)(C3)C2` it is -2.92%.

As to `O=c1[nH]c(N2CCOCC2)nc2ncn(Cc3ccccc3)c12`, the inhibition is -3.03%. The figure for `COc1ccc(NS(=O)(=O)c2ccc(Cl)c(C(=O)O)c2)cc1S(=O)(=O)N1CCCCC1` is -7.19%; for `O=c1[nH]c(N2CCc3ccccc3C2)nc2c1CCC2` it is -0.21%; for `CCOC(=O)N1CCN(c2ccc([N+](=O)[O-])cc2F)CC1C` (stereo not given) it is 9.74%. The value for `CCCCn1c(CNC(C)=O)nc2ccccc21` was 1.64%; that for `COC(=O)c1[nH]c2cc(C)ccc2c1NC(=O)CN1CCN(c2ccccc2OC)CC1` was 45%; that for `CCC(C)NC(=S)Nc1ccc(F)cc1` (stereo not given) was 0.18%.

Regarding `Cc1csc(NC(=O)C(NC(=O)c2ccccc2F)C(C)C)n1` (stereo not given), the inhibition is 5.45%. The figure for `CCc1nnc(NC(=O)C(NC(=O)c2ccccc2Cl)C(C)C)s1` (stereo not given) is 3.06%; for `CCOC(=O)c1sc(=NC(=O)/C=C/c2ccccc2)n(C)c1C` it is -0.27%; for `COc1ccc(/C(N)=N/OC(=O)c2ccc3c(c2)OCO3)cc1` it is 3.21%. Regarding `O=[N+]([O-])c1cccc(Cl)c1CSc1ccccn1`, the inhibition was 0.94%.

As for `O=C(CCCn1cnc([N+](=O)[O-])n1)Nc1cccc(Cl)c1Cl`, the inhibition is 1.24%. The figure for `O=[N+]([O-])c1ncn(Cc2ccccc2Cl)n1` is 3.07%; for `O=C(COC(=O)/C=C/c1ccccc1)Nc1cc(C(F)(F)F)ccc1N1CCOCC1` it is -0.9%. `CC(C)N(Cc1cn(C)nc1-c1cccc(Cl)c1)Cc1nccn1C`: the inhibition was 7.78%. The figure for `CN1CCC(=NNC(=O)COc2ccc(Cl)cc2)CC1` is 2.45%; for `COc1ccccc1OCC(=O)NNc1c2ccccc2nc2ccccc12` it is -2.19%; for `O=[N+]([O-])c1ccc2c(c1)oc1ccccc12` it is -1.07%. The value for `Nc1ccc2oc3ccc(N)cc3c(=O)c2c1` was 3.5%; that for `Cc1cc(NC(=O)c2ccc3c(c2)C(=O)N(CC(C)C)C3=O)no1` was 1.19%.

As to `COc1ccc(-c2noc(CSc3nnc(CCc4ccccc4)n3-c3ccccc3)n2)cc1OC`, the inhibition was 6.96%. The figure for `Fc1cccc(COc2ccccc2CNc2ccccc2)c1` is 15.2%; for `CCOc1ccccc1CNc1ccc(O)cc1` it is -6.88%; for `COc1ccc(-n2nnnc2SCC(=O)Nc2nc3c(s2)CCCC3)cc1` it is -4.11%. Turning to `COc1ccc(C(=O)NCCN2C(=O)S/C(=C\c3cccnc3)C2=O)c(OC)c1OC`, the inhibition is 8.22%.

`Cc1n[nH]c(C)c1CCCCOc1ccccc1`: the inhibition was -2.76%. The value for `Cc1n[nH]c(C)c1CCOc1ccc(C(C)C)cc1` was -3.37%; that for `Cc1n[nH]c(C)c1CCCOc1ccccc1` was -17.6%; that for `Cc1cccc(C)c1OCCCCc1c(C)n[nH]c1C` was 78.5%.

In the case of `Cc1cccc(OCCCc2c(C)n[nH]c2C)c1`, the inhibition is 1.52%.

Turning to `Cc1ccccc1OCCCc1c(C)n[nH]c1C`, the inhibition was 33%.
